Mot1-301 SUMO = SUMOylation pathway inhibition by Mot1-301 growth rescue; S. cerevisiae Mot1-301 growth rescue, ATP luminescence, 38.5C; percent above DMSO median, 100 means doubled; growth rescue, % at 18.8 µM; hit rate 1% among 320,000;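 active = every valid replicate shows activation above 250% relative to neutral control wells; inactive = the rest, any valid replicate at or below 250%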;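 note: OY570 slx delta 5 strain wells were the positive control but not used for scaling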
Cardio protect = protects H9c2 cardiomyocytes from peroxide injury. H2O2 injury protection, ATPLite, 2 h. protection from H2O2 cell death, % at 20 µM. hit rate 0.63% among 360,000;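 active = compounds giving at least 50% protection of heart cells from peroxide-induced death in the single-dose screen, raw or plate-pattern-corrected value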;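 note: 0% = DMSO wells with peroxide and 100% = DMSO wells without peroxide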
aDG glyco up = increases alpha dystroglycan glycosylation; Pro5-aDG cells, alpha-DG glycosylation AlphaScreen (IIH6); 0% Pro5, 100% B10-LARGE cell signal; activation, % at 10 µM; hit rate 0.22% among 360,000; AID 624168;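 active = activation of at least 8% versus controls, or a plate z-score of at least 8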;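 note: Pro5 are CHO cells carrying HIG-tagged alpha-DG that lacks glycosylation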
FAS TE block = FAS thioesterase (human) inhibition; recombinant FAS-TE, OMFH fluorogenic substrate, fluorescence endpoint; hit rate 0.67% among 360,000; AID 602261; inhibition, % at 15 µM; P49327;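 active = compounds whose normalised, plate-corrected inhibition of enzyme fluorescence in the single-dose primary screen is 50% or more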;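 note: 0% = DMSO with enzyme and 100% = substrate without enzyme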
Yeast superoxide = yeast age-related superoxide inhibition as caloric restriction mimetic; hit rate 0.18% among 330,000; superoxide response (% of plate mean), % at 10 µM; AID 2690; S. cerevisiae aged cells, superoxide DHE fluorescence; stronger effect = lower value;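 active = superoxide response under a set limit, about three screen SD below normal, cut at about 65% in these data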;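 note: yeast aged for seven days with compound at 30 °C before DHE staining; 100% = average MFI of all compound-treated wells on the plate with controls excluded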
MPTP inh = blocks calcium-induced mitochondrial swelling. hit rate 1.4% among 360,000. inhibition, % at 10 µM. isolated mouse mitochondria, Ca2+ swelling absorbance, 30 min;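 active = inhibition of 50% or more, scaled per plate between neutral and stimulator controls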;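 note: 0% = DMSO wells given calcium and 100% = 1 mM EGTA wells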
The depositor's hits bear a star; . = no result given. Only some compounds are listed: those with a hit (about 3.8% of all), similar ones and a draw of the others.

SMILES	Mot1-301 SUMO	Cardio protect	aDG glyco up	FAS TE block	Yeast superoxide	MPTP inh
C=CCn1c(SCC(=O)c2ccc(O)c(O)c2)nnc1-c1ccc(C)cc1	-0.3	61.7*	0.1	-7.0	83.5	2.4
CCN(CC(=O)Nc1c(F)cccc1F)C(=O)Cc1n[nH]c(=O)c2ccccc12	-5.0	59.8*	-0.2	-9.2	98.8	-1.4
CCC1CC(C(=O)Nc2ccccc2)C(=O)O1 (configuration not stated)	301.1*	3.4	0.1	-6.8	92.1	-2.0
NS(=O)(=O)c1ccc(NC(=S)NC(=O)c2cccs2)cc1	271.2	7.7	0.0	-7.3	100.9	1.4
Cc1ccc(OCCNc2ccc(C(F)(F)F)cc2[N+](=O)[O-])cc1	2.7	-0.4	-0.2	4.5	89.2	4.0
O=[N+]([O-])c1ccc2nc(NS(=O)(=O)c3ccccc3[N+](=O)[O-])sc2c1	36.2	-2.1	-0.2	1.2	108.7	23.2
COc1ccc(Cl)c2c1[nH]c1nc(SCc3cccnc3)nnc12	-6.1	-1.9	-0.2	-9.8	106.2	0.5
CN(CC(=O)Nc1ccc(Cl)cc1)C(=O)c1ccc(-n2cncn2)c([N+](=O)[O-])c1	0.5	-1.7	-0.4	1.3	104.8	-2.1
O=C(c1ccc(Br)o1)N1CCN(c2ccc3nnc(-c4ccccc4)n3n2)CC1	-6.4	80.6*	-0.1	3.9	91.1	-1.5
COc1ccc(/C=N/Nc2ccc(C(=O)O)cc2)cc1Br	15.2	9.3	-0.2	-0.2	89.5	-0.4
O=C1[C@H]2[C@@H](c3ccc(Cl)cc3)N3C(=O)N(c4cccc(Br)c4)C(=O)[C@@]3(Cc3ccc(Cl)cc3)[C@H]2C(=O)N1C1CCCCC1	5.8	-8.1	1.9	91.1*	100.7	2.5
Cc1ccc(C(=O)NCCCNC(=O)COc2ccc(C)c(C)c2)cn1	288.6*	-3.9	0.0	-4.2	86.1	0.4
CC(=O)Oc1cccc(Nc2ncnc3ccccc23)c1	45.3	-4.7	-0.1	-4.7	100.4	0.6
COc1cccc(CCNC(=O)CC2C(=O)NCCN2CC(C)(C)C)c1 (configuration not stated)	551.0*	5.0	-0.2	-3.0	113.2	0.2
C[C@H](CO)N1C[C@H](C)[C@@H](CN(C)S(=O)(=O)c2ccc(F)cc2)Oc2ccc(NC(=O)Nc3ccc4c(c3)OCO4)cc2C1=O	.	62.1*	-0.2	10.2	90.7	0.6
Nc1cc(N)nc(SCC(=O)NC2CCCCCCC2)n1	.	5.9	0.2	-6.4	.	-0.6
CCOc1ccccc1N(CC(=O)NC1CCCC1)S(=O)(=O)c1ccc(C)cc1	-33.5	4.7	0.1	7.4	95.3	-0.9
NC(=O)N/N=C/c1coc2ccc3ccccc3c2c1=O	334.2*	-0.9	0.0	-2.1	102.0	3.2
OC[C@@H]1CN(Cc2ccc3c(c2)OCO3)C[C@H](n2cnc3c(NCc4ccncc4)ncnc32)O1	.	26.0	-0.2	-9.7	.	0.7
Cc1ccc([C@@]2(OC(=O)c3ccccc3)C(=O)N(C(=O)OC(C)(C)C)c3ccccc32)cc1	.	.	-0.2	27.7	.	3.4
Cc1noc(C)c1C(=O)NCCc1c(C)[nH]c2ccccc12	296.1*	2.0	0.1	-5.2	109.0	-2.2
CCCC1(c2ccccc2)NC(=O)N(CC(=O)NCC2COc3ccccc3O2)C1=O (configuration not stated)	-12.9	2.5	0.2	-0.8	80.0	0.2
Cc1cccc([C@@H]2[C@@H]3C(=O)N(Cc4ccccc4)C(=O)[C@@H]3[C@]3(Cc4ccc(Cl)cc4)C(=O)N(c4ccc(Br)cc4)C(=O)N23)c1	-5.2	-3.4	-0.2	90.3*	102.3	2.1
c1ccc(CCCNc2ncnc3nc[nH]c23)cc1	-5.2	2.3	0.0	-9.7	96.1	-2.1
C[C@H](CO)N1C[C@H](C)[C@@H](CN(C)Cc2ccc(C(=O)Nc3ccccc3N)cc2)Oc2c(NC(=O)C3CCCCC3)cccc2C1=O	-12.6	30.8	0.3	-5.6	86.7	-0.6
